Hits are enriched below; roughly 11% of the tested compounds scored in any of these assays.
AMA1 RON2 block = qHTS for Inhibitors of AMA1-RON; Towards Development of Antimalarial Drug Lead: Primary Screen; Plasmodium falciparum AMA1 (3D7) - RON2 peptide interaction; AlphaScreen AMA1-biotinylated RON2 peptide binding; Potency, µM (titrated, usually from 58.2 µM), without a hit: top-dose activity change, negative = inhibition, actives largely listed as inhibitors; actives 0.2% (n = 360,000);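 also: 0% = vehicle wells and -100% = peptide control; nearly all actives have a fitted effect of over 45% in size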
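AMA1 (3D7) with his tag at 25 nM final met compounds first, then biotinylated RON2 peptide at 25 nM; detection used donor plus acceptor beads, 10 µg/mL apiece, read by AlphaScreen after 30 min at room temperature.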
Pf growth 48h = Primary qHTS for delayed death inhibitors of the malarial parasite plastid, 48 hour incubation; AID 504832, 2011; P. falciparum luciferase growth in erythrocytes, 48 h; actives 5.9% (n = 310,000); Potency, µM (series often up to 28.7 µM), for the others: at the highest dose activity change, negative = inhibition, usual class: inhibitors
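Compounds are pin-transferred into medium, infected erythrocytes (2% hematocrit, 0.1% parasitemia final) are added, and plates sit one parasite generation at 37 C in 5% CO2. Detection reagent is then added and luminescence measured.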
HCV inhibitor = qHTS Assay for Inhibitors of Hepatitis C Virus (HCV). Huh7.5.1 HCVcc-Cre infection, luciferase reporter, 44 h. Potency, µM (series often up to 41.8 µM), for inactives: at the top dose activity change, negative = inhibition, actives largely listed as inhibitors. actives 3.4% (n = 340,000)
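Compounds are dispensed onto cells plated 4 h earlier at 1,000 per well, with HCVcc-Cre virus (about 0.5 moi) added next. Following 44 h of culture, luminescent signal is measured for 15 sec after 15 min with substrate at room temperature.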
Pf growth 96h = Primary qHTS for delayed death inhibitors of the malarial parasite plastid, 96 hour incubation; P. falciparum luciferase reporter growth, 96 h; Potency, µM (top dose mostly 28.7 µM), inactives show at the top dose activity change, negative = inhibition, usual class: inhibitors; AID 504834, 2011; actives 6.9% (n = 320,000)
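96 h incubation, 37 C, 5% CO2, of luciferase-reporter P. falciparum-infected RBCs (2% hematocrit, 0.05% parasitemia final) with test compounds; endpoint luminescence.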
The depositor's hits bear a star; ? = inconclusive; . = no result shown; [ ] = dose if it differs, or a comment. Calls follow the shape of the dose curve; as a rule, active = well fitted curve in the direction sought with a large enough effect; inconclusive = small, poorly fitted or top-dose-only effect, or another doubt; inactive = no such curve, though single readings can be large; an effect the other way counts as inactive or inconclusive. Unless noted, % is scaled to controls: 0 for no effect and ±100 for the full control effect; potency is read from the fitted curve at half-maximal effect.

SMILES	AMA1 RON2 block	Pf growth 48h	HCV inhibitor	Pf growth 96h
CC1CCCCN1C(=O)CNCC1CCCO1 (stereo unspecified)	-2.5%	?	10.9%	69.4%
O=C(Nc1ccc(NC(=S)NC(=O)C(c2ccccc2)c2ccccc2)cc1)c1ccccc1	32.2%	.	?	.
CCCn1c(N)c(Sc2ccc(Cl)cc2)c(=O)n(CCC)c1=O	-7.7%	?	-18.3%	.
CCn1c(NCc2ccccn2)nc2c1c(=O)n(C)c(=O)n2C	71.9%	8.3%	20.8%	-7.0%
CCn1c(NCCO)nc2c(c1=O)C(C)(CC)Cc1ccccc1-2 (stereo unspecified)	-4.8%	-6.7%	-3.8%	?
Cc1cccc(NC(=O)c2nc[nH]c2C(=O)N[C@@H](Cc2ccccc2)C(=O)OC(C)(C)C)c1	111.1%	?	?	11.7µM*
CC(=O)c1ccccc1OCC(O)CN1CCN(CCN2C(=O)c3cccc4cccc(c34)C2=O)CC1 (stereo unspecified)	-6.8%	?	10µM*	10.5%
NC1=NCC2c3ccccc3Cc3ccccc3N12 (stereo unspecified)	.	?	.	6.75µM*
O=C(Cn1c(=O)c2cccn2c2cccnc21)N1CCN(c2ccc(Cl)cc2)CC1	-11.6%	-1.1%	12.6µM*	7.9%
CC(C)CSc1nnc2c3ccccc3n(C)c2n1	6.4%	122.3%	-0.5%	6.57µM*
CN(C)C(CNC(=O)C1CCN(S(=O)(=O)c2ccccc2C(F)(F)F)CC1)Cc1ccccc1 (stereo unspecified)	5.0%	?	-8.7%	9.28µM*
COc1ccc(C(CNC(=O)c2cccc(N(C)C)c2)N2CCCC2)cc1 (stereo unspecified)	?	10.4µM*	-6.7%	?
O=C(c1cc2nc(-c3ccccc3)cc(C(F)(F)F)n2n1)N1CCN2CCCC2C1 (stereo unspecified)	2.7%	?	8.91µM*	?
COc1cccc(NC(=O)CN2CCN(S(=O)(=O)c3ccc(F)cc3)CC2)c1	-0.7%	7.8%	6.0%	.
CCn1c(COc2ccc(C)cc2)nnc1SCc1nc2ccccc2[nH]1	3.2%	?	14.1µM*	?
Cc1ccc(-n2c(-c3ccccc3)c[n+]3c2CCc2ccccc2-3)c(C)c1	4.4%	0.928µM*	?	0.0%
COc1ccc(C2/C=C\CN(S(=O)(=O)c3ccc4ccccc4c3)CC(=O)N2Cc2ccc(F)cc2)cc1 (stereo unspecified)	5.4%	13.1µM*	?	?
Cc1ccc(S(=O)(=O)N/N=C\c2cn(CC(N)=O)c3ccccc23)cc1	20.5%	25.7%	6.7%	?
Cc1cc(OCC(=O)OCC(=O)N2CCCc3ccccc32)ccc1Cl	14.7%	.	.	.
CCN1C(=O)C2(C(C#N)=C(N)Oc3cc(C)oc(=O)c32)c2ccccc21 (stereo unspecified)	-5.1%	8.2%	17.9%	31.9%
CCOc1cc(/C=C(\C#N)C(N)=O)ccc1OS(=O)(=O)c1ccccc1	-5.5%	3.3%	6.8%	-11.1%
CCC(C)(C)n1nnnc1C(c1cc2ccc(C)cc2[nH]c1=O)N(Cc1cccnc1)Cc1ccco1 (stereo unspecified)	-19.5%	11.7µM*	-17.1%	43.2%
Cn1c(=O)c2c(nc(CN3CCC(C(N)=O)CC3)n2Cc2c(F)cccc2Cl)n(C)c1=O	-16.5%	?	-15.0%	10.4µM*
O=S(=O)(c1ccc(Cl)cc1)N1CCCCCC1	9.3%	1.5%	7.6%	2.9%
O=C(Nc1ccnn1C1CCN(CCCC2CCCC2)CC1)c1ccccc1Cl	8.1%	?	-24.5%	-7.7%
SMILES	AMA1 RON2 block	Pf growth 48h	HCV inhibitor	Pf growth 96h
O=C(CN(C(=O)c1csnn1)c1cccc(F)c1)NCc1ccc2c(c1)OCO2	0.0%	13.8%	1.9%	-6.7%
Cc1cc(Nc2nnnn2-c2ccccc2)n(-c2ccccc2)n1	4.9%	32.2%	4.2%	9.28µM*
Oc1ccc(-c2csc(Nc3ncccn3)n2)cc1	-3.8%	377.0%	-29.9%	4.15µM*
O=C(c1cc(-c2ccncc2)nc2ccccc12)N1CCN(c2ccccc2O)CC1	5.6%	11.7µM*	-27.3%	4.65µM*
CC1CCN(C2=C(NS(=O)(=O)c3ccc(Cl)cc3)C(=O)c3ccccc3C2=O)CC1	?	7.38µM*	2.3%	1.47µM*
Cc1cccn2c(=O)c3cc(C(=O)NC4CCCC4)c(=N)n(CCc4ccccc4)c3nc12	2.8%	0.465µM*	-1.4%	4.15µM*
COc1ccc(N2CCN(C(c3cccs3)C(C)NC(=O)C(=O)N3CCCCC3)CC2)cc1 (stereo unspecified)	-9.4%	?	-2.8%	11.7µM*
COc1ccc(C(=O)CSc2nnc3ccc(-c4ccccn4)nn23)cc1	-1.6%	3.0%	11.9%	4.4%
CC(CC(=O)Nc1ccc(-c2ccno2)cc1)n1cccn1 (stereo unspecified)	4.1%	-20.3%	-2.9%	-22.0%
COc1ccc(CNC(=O)O[C@H]2C[C@@H]3C(=O)N(c4ccccc4)C(=O)[C@@H]3[C@@H]3CN(S(=O)(=O)c4ccc(C)cc4)C[C@]23O)cc1OC	-6.9%	.	.	.
CCCCCOc1ccc(C(C)(O)C(CN2CCOCC2)c2ccccc2)cc1 (stereo unspecified)	1.0%	?	?	-0.5%
CC(=O)Nc1ccc(Cl)c(C(N)=O)c1	7.5%	0.4%	3.0%	?
C=CCN(Cc1cn(C)nc1-c1cccc(Cl)c1)C1CCS(=O)(=O)C1 (stereo unspecified)	1.3%	-3.4%	9.7%	298.3%
CCN1C(=O)CC(Sc2ccccc2C(=O)O)C1=O (stereo unspecified)	5.6%	-81.3%	7.9%	.
COCCN(CCOC)Cc1cc(=O)oc2cc3c(cc12)CCC3	-5.6%	-16.9%	?	-26.8%
O=C(NCc1ccc(F)cc1)c1ccccc1OCc1ccccc1	8.8%[2.32 µM]	?	-28.0%	?
CCc1c(-c2ccccc2)nc2sc3c(c2c1N)CCCC3	-3.0%	-10.6%	25.1µM*	?

Bioassay records as filed in PubChem BioAssay.
